HIV RNase H inh-1: blocks HIV-1 RNase H cleavage of RNA/DNA duplex | P04585 | RT-RNase H RNA/DNA duplex cleavage, fluorescence | inhibition, % at 10 µM | 65,000 compounds, 1.9% hits | AID 565; in the data active = inhibition above about 50%
RmlC RmlD mix: RmlC/RmlD inhibition, mixture screen | RmlC/RmlD coupled enzyme inhibition, 384-well mixture HTS | inhibition, % at 5.5 µM | 110,000 compounds, 0.39% hits; in the data active = inhibition above about 30%, passing the limit was not always enough; inconclusive = no clear call, values can overlap the other calls
HIV RNase H inh-2: confirmation of HIV-1 reverse transcriptase RNase H inhibitors; shares compounds with HIV RNase H inh-1; Recombinant RT RNase H, fluorescent RNA/DNA duplex cleavage; inhibition, % at 10 µM; 1,000 compounds, 39% hits; in the data active = inhibition above about 48%; inconclusive = no clear call, values can overlap the other calls
RmlCD artifact: counter-screen for RmlC/RmlD inhibitors: fluorescence artifact; RmlC/RmlD assay fluorescence artifact counter-screen; calls only; shares compounds with RmlC RmlD mix; 360 compounds, 96% hits; call rule not given here;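 also: compound alone with no enzyme and no substrates present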
* marks the source's active call; other numbers are inactive results; i = inactive; ? = inconclusive; / = no result shown; + = active, no number. The sample as a whole holds a higher share of hits than the screen did.

SMILES | HIV RNase H inh-1 | RmlC RmlD mix | HIV RNase H inh-2 | others
Cc1ccccc1-n1c(Cn2c(=O)sc3ccccc32)nnc1SCC(=O)NCC1CCCO1 (stereo not drawn) | -2 | -9 | /
CCc1ccc2[nH]c(=O)c(CN(Cc3ccc4c(c3)OCO4)C(=O)c3ccco3)cc2c1 | 58* | 17 | 20
COc1ccc(OC)c(C2CC(=O)N3CN(c4ccc(C)c(Cl)c4)CSC3=C2C#N)c1 (stereo not drawn) | -6 | 7 | /
CCOC(=O)C(C)Sc1cc(CS(=O)(=O)c2ccccc2)nc(-c2ccccc2)n1 (stereo not drawn) | / | -11 | /
C=CCn1c(Cc2cccs2)nnc1SCC(=O)Nc1ccc(OC)cc1 | -29 | 8 | /
O=C1NCCCC2c3c(cc(Br)c(O)c3Br)OC12N1CCOCC1 (stereo not drawn) | 22 | -5 | /
COc1ccc2cc(CN(Cc3cccnc3)Cc3nnnn3Cc3ccccc3)c(=O)[nH]c2c1 | -14 | 33* | / | RmlCD artifact=i
CC(O)[C@H]1CNC(=O)C(=O)N1CCc1cc(C(F)(F)F)cc(C(F)(F)F)c1 (stereo partly drawn) | / | -2 | /
N#Cc1ccsc1NC(=O)CN1CCCCCC1 | / | 4 | /
COc1cccc(-n2nnnc2SCC(=O)Nc2ccc(C(C)=O)cc2)c1 | / | 5 | /
CC1Oc2cc3oc4c(O)c(O)ccc4c(=O)c3c(O)c2C1(C)C (stereo not drawn) | / | 7 | /
CCc1ccccc1N1CSC2=C(C#N)C(c3cc(OC)c(OC)cc3OC)CC(=O)N2C1 (stereo not drawn) | 79* | 11 | 63*
O=C(NC1CC1)C1=C[C@@H](c2c[nH]c3ccccc23)C[C@@H](OCCCCO)O1 | / | 2 | /
Cc1ccc(-n2c(N)c(C(=O)N3CCN(C)CC3)sc2=S)cc1 | 93* | -4 | 63*
O=C(CSc1nnnn1-c1ccc2c(c1)OCCO2)OC1CCCCC1 | 87* | 7 | 28
NS(=O)(=O)c1ccc(CCNC(=O)C2Cc3ccccc3CN2C(=O)c2ccco2)cc1 (stereo not drawn) | / | 8 | /
COc1ccc(C)c2sc(N3CCCC3)nc12 | -17 | 15 | /
COc1ccc(N=c2oc3c(OC)cccc3cc2C(=O)NCc2ccco2)cc1OC | -4 | 7 | /
CCCc1[nH][nH]c(=O)c1C(c1ccccc1)C(C#N)C#N (stereo not drawn) | -71 | 7 | /
Cc1cc(C)c2c(n1)nn1c(N3CCN(c4ccccc4)CC3)cc(C)nc21 | 15 | -27 | /
Cc1cc(C)c(C)c(C(=O)CSc2nnc(-c3ccc4[nH]c(C)c(C)c4c3)o2)c1C | / | -13 | /
CC(C)c1ccc(-c2c(C#N)c(N)nc(SCC(=O)N3CCCCC3)c2C#N)cc1 | / | -9 | /
Cc1ccc(OCc2nnc(NC(=O)Cc3cccs3)s2)cc1 | 62* | -11 | ?
NC(N)=Nc1nc(CCN2C(=O)c3ccccc3C2=O)cs1 | / | -6 | /
COC(=O)c1cc(Cl)c(NC(=O)/C=C/c2ccc(Cl)cc2)cc1OC | / | -4 | /
SMILES | HIV RNase H inh-1 | RmlC RmlD mix | HIV RNase H inh-2 | others
c1ccc(Cc2nnc3sc(-c4cccs4)nn23)cc1 | 85* | 6 | 33
CCOC(=O)CSc1nnc(CSc2nc3sc4c(c3c(=O)[nH]2)CCCC4)n1-c1ccccc1 | / | 9 | /
C=CCNC(=O)c1onc(CSc2ccc(F)c(F)c2)c1C(=O)NCC=C | / | -6 | /
CCOC(=O)c1nn(-c2ccc(Cl)cc2)c2nc(CC)c(C#N)c(=O)n12 | / | 85* | / | RmlCD artifact=+
CC1OC23CCCCC2C(C#N)(C(=N)O3)C1(C#N)C#N (stereo not drawn) | / | 2 | /
O=C1N=C(N2CCOCC2)S/C1=C1\C(=O)N(Cc2ccccc2)c2ccc(Br)cc21 | 12 | / | /
CN(CCO)c1nc(N)c2c(N)nc3c(c2c1C#N)CC(=O)N3C1CCCC1 | / | 30* | / | RmlCD artifact=+
COC(=O)C1=C(C)N(CCCC(=O)O)C(=O)NC1c1ccccc1OS(=O)(=O)c1ccc([N+](=O)[O-])cc1 (stereo not drawn) | / | 5 | /
COC(=O)c1ccc2c(c1)C(C)(C)C(/C=C/c1ccc(OC)c(OC)c1OC)=[N+]2C | / | 45* | / | RmlCD artifact=+
Cc1c(Cl)cccc1N(CC(=O)NC1CCCCC1)S(C)(=O)=O | -1 | 52 | /
COC(C[C@@H]1O[C@H]1C(=O)[C@@H](C)OCc1ccccc1)OC | / | -13 | /
COC(=O)C1=C(C(=O)OC)[C@@H]2N(C)c3ccc(OC)cc3[C@@]23C[C@@H](C(=O)OC)N(C(=O)COCc2ccccc2)C3=N1 | / | 7 | /
Cc1ccccc1NC(=S)NNC(=O)c1csc2c1CCC(C)C2 (stereo not drawn) | / | 10 | /
N#CC1=C(N)SC(N)=C(C#N)C1CCc1ccccc1 | 72* | 37 | 2
Cc1csc(NC(=O)c2c(O)c3c(n(CC(C)C)c2=O)CCCC3)n1 | 64* | -14 | ?
O=c1c2cc(N3CCOCC3)ccc2[nH]c(=S)n1Cc1cccc(Cl)c1 | / | -21 | /
O=C(CSc1nc2c([nH]c3ccccc32)c(=O)n1-c1cccc(Cl)c1)N1CCOCC1 | 78* | 9 | 67*
CCOC(=O)c1cnc(SC)nc1Oc1cccc(NS(=O)(=O)c2ccc(C)cc2)c1 | / | 2 | /
CCCCc1cc(=O)oc2c(CN(C)C)c(O)ccc12 | -10 | 72* | / | RmlCD artifact=+
CCN(CC)C(=O)Cn1nnc(-c2ccc(C)o2)n1 | 3 | 5 | /
Cc1cc(O)ccc1Nc1nc(-c2sc(N)nc2C)cs1 | 73* | 6 | 49
O=C(Nc1ccc(N2CCOCC2)cc1)c1ccc2nc(-c3ccco3)c(-c3ccco3)nc2c1 | 91* | 0 | 63*
Cc1nc(-c2ccccc2)sc1C1(C)CC(c2ccc(C#N)cc2)=NO1 (stereo not drawn) | / | 7 | /
Cc1c(CCC(=O)O)c(=O)oc2cc3occ(-c4ccc(F)cc4)c3cc12 | -27 | -6 | /
CCCCC[C@H](O)/C=C/[C@H]1[C@H](O)CC(=O)[C@@H]1CCCCCCC(=O)O | / | -2 | /
SMILES | HIV RNase H inh-1 | RmlC RmlD mix | HIV RNase H inh-2 | others
Nc1c(C(=O)Nc2nc3ccccc3s2)sc2nc(-c3cccs3)ccc12 | / | 21 | /
O=C(c1ccc(F)cc1)C1CCN(C(=O)N2CCOCC2)CC1 | 7 | 2 | /
Cc1ccc(C(=O)CSc2nc3cc(S(=O)(=O)N4CCOCC4)ccc3o2)cc1 | 72* | 4 | 23
O=C(Nc1nc(NC(=O)c2ccco2)n(-c2ccccc2)n1)c1ccccc1 | 53* | 138* | 29 | RmlCD artifact=+
CCc1c(C)sc(NC(=O)c2cc(C)on2)c1C#N | -3 | -13 | /
CCOc1ccccc1-c1nc(-c2ccc(NC(=O)Cc3ccc(OC)cc3)cc2)no1 | 64* | -94 | ?
C[C@@H]1CC[C@H]2C(=O)N3[C@@H](CC[C@@H](C)[C@@H]3c3ccc(Br)cc3)C(=O)N2[C@H]1c1ccc(Br)cc1 | / | 6 | /
COc1ccc(-c2nnc(SCc3cccc(C)c3)n2N)cc1 | / | 9 | /
COc1[nH]c2ccc(F)cc2c1C(=O)OCC1CCN(CCNS(C)(=O)=O)CC1 | / | 6 | /
COc1cc2[nH]c(=O)n(CCCC(=O)N3CC=C(c4ccccc4)CC3)c(=O)c2cc1OC | -32 | 52* | / | RmlCD artifact=i
CCOc1cc(-c2c(C#N)c(N)nc3c2CCCC3C)ccc1O (stereo not drawn) | -13 | 0 | /
COC(=O)c1c(-c2cccnc2)csc1NC(=O)c1cc(C)on1 | 86* | -8 | ?
COc1ccc(OCc2nnc(SCC(=O)N3CCCc4ccccc43)n2-c2ccc(C)cc2)cc1 | / | -16 | /
Cc1ccc(-c2cc(C(=O)N/N=C/c3c(C)nn(C)c3C)c3ccccc3n2)c(C)c1 | / | 7 | /
